# Bioassay records from PubChem.
# Hits are enriched below; roughly 6.8% of the tested compounds scored in any of these assays.
# DPM-DC inhibit = inhibitors of Streptococcus pneumoniae diphosphomevalonate decarboxylase; purified DPM-DC, PK/LDH coupled NADH fluorescence; calls only at 10 µM; actives 0.49% (n = 65,000);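 active = the 320 compounds with the highest percent inhibition in the single-dose primary screen, excluding strongly autofluorescent ones, cut at about 32% in these data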;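 note: kinetic rate of NADH fluorescence loss reporting ADP formed by the decarboxylase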
# Fluor 339 460 = intrinsic fluorescence of library compounds, ex339/em460 – biochemical, MLSMR library, data from DPM-DC assay, artefact control, profiling panel. compound autofluorescence, ex339/em460 nm, NADH buffer; stronger effect = higher value; 1 = no-compound wells, NADH background. fluorescence fold increase at 10 µM. actives 5.5% (n = 65,000);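 active = at 10 µM, mean starting fluorescence two-fold or more over control wells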;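 note: signal is the first read of a kinetic run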
# Spn MK inh = S. pneumoniae mevalonate kinase inhibition; purified MK, PK/LDH-coupled NADH absorbance 340 nm; inhibition, % at 10 µM; actives 0.48% (n = 65,000); AID 555;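 active = ranked among the strongest by inhibition in the single 10 µM screen, a fixed top-ranked set picked for dose follow-up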
# Abs 340nm = compounds absorbing at 340 nm. fold change at 10 µM. 65,000 tested, under 10 active. compound absorbance at 340 nm, fold over control;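 active = at 10 µM dose, initial 340 nm absorbance at least 2 fold that of control wells; inactive = change under 2 fold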;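 note: initial absorbance extrapolated from kinetic A340 decline of NADH oxidation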
# Spn PMK inh = blocks S. pneumoniae phosphomevalonate kinase; purified PMK, PK/LDH-coupled NADH absorbance 340 nm; inhibition, % at 10 µM; actives 0.49% (n = 65,000); AID 539;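 active = top-ranked compounds by inhibition in the single 10 µM screen, taking a fixed number of the strongest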;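 note: 0% = full reaction with DMSO carrier and 100% = background rate without enzyme reaction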
# NADH enzymes = inhibition of NAD/NADH coupling enzymes, library profiling; AID 774; actives 0.02% (n = 65,000); IC50, µM (highest dose often 10 µM), without a hit: top-dose inhibition; coupled PK/LDH NADH assays, four targets;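 active = single-dose screening hits from any of four coupled enzyme assays that gave an IC50 when retested across doses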;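 note: the DPM-DC format reads NADH fluorescence rather than 340 nm absorbance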
# Active calls of the source: *; i = inactive; . = not tested or not shown; + = active, no number.
SMILES,DPM-DC inhibit,Fluor 339 460,Spn MK inh,Abs 340nm,Spn PMK inh,NADH enzymes
CCOC(=O)Cc1c(C)c2c(C)nn(-c3ccccc3)c2oc1=O,i,2.3*,0,1.1,0,6%
CC1=NOC2(C1)/C(=N/O)CCC/C2=N\O (centres undefined),i,1,13,0.98,12,8%
Cc1ccc2cc(-c3noc(C4CCCO4)n3)c(=O)[nH]c2c1 (centres undefined),.,2.2*,0,1.1,0,0%
N#Cc1c(N)oc(-c2ccc3c(c2)OCO3)c1-c1ccc2c(c1)OCO2,.,2.1*,2,1.1,15,9%
O=C(NCCC1=CCCCC1)C1CCCN(c2nc3ccccc3o2)C1 (centres undefined),i,1,5,0.98,20,8%
Cn1c(C(=O)N2CCN(c3ccccc3F)CC2)cc2c(=O)n(C)c3ccccc3c21,i,1,13,1,13,11%
CCOc1ccc2[nH]c(C)c(CN3CCCCC3)c(=O)c2c1,i,3*,10,1.1,0,4%
CCOC(=O)c1cc2ccc(OC(=O)c3ccco3)cc2oc1=O,.,3.7*,9,1.2,5,7%
O=C(NC1CCCCC1)C(c1ccco1)N(Cc1ccco1)C(=O)c1ccco1 (centres undefined),i,1.1,0,1,7,2%
O=C(Nc1ccc(Cl)cc1C(=O)N1CCOCC1)c1ccco1,i,1,6,1,11,6%
CCC(Oc1ccccc1)C(=O)Nc1ccc(-c2nnc(-c3ccco3)o2)cc1 (centres undefined),i,2.8*,12,1.1,3,15%
Cn1c(NCc2c[nH]c3ccccc23)nc2ccccc21,i,1.1,2,0.98,11,4%
CCOC(=O)COc1ccc2c(c1)C(=O)CC1(CCN(C(C)=O)CC1)O2,.,4.8*,0,1,19,10%
CCOC(=O)c1[nH]c(C)c(C(=O)OCC)c1C,i,1.1,0,1,0,0%
N#Cc1nc(-c2ccc(F)cc2)oc1N1CCCC1,.,2.4*,2,1.1,12,7%
CC(=O)Nc1cc(N2C(=O)CCC2=O)ccc1Cl,i,1,5,0.97,7,2%
CCn1c(C)c(CCC(=O)O)c(=O)n2nc(-c3ccccc3OC)cc12,.,3.1*,6,1,11,3%
Cc1cc(-c2cccnc2)c(C#N)c(SCC#N)n1,i,1.1,1,1,3,2%
COc1ccc(-c2cc(C(F)F)n3ncc(C(=O)NCC4CCCO4)c3n2)cc1 (centres undefined),.,3*,6,1,5,4%
CCOC(=O)C1CCCN(CCC(=O)Nc2ccc3c(c2)CCC3)C1 (centres undefined),i,1.1,0,1,11,4%
O=C(OCC#CCSc1nnc(-c2cccc3ccccc23)o1)c1cccs1,i,2.2*,8,1.1,3,4%
CCc1cc(=O)oc2cc(C)cc(OCc3nn[nH]n3)c12,.,3.8*,5,1,11,8%
O=C(NCC1CCCO1)c1ccc2c(=O)n(CCc3ccccc3)c(=O)[nH]c2c1 (centres undefined),i,1.4,4,1.1,20,9%
COc1ccc(-n2c(SCc3nnc(-c4ccccc4)o3)nnc2-c2ccccc2)cc1,i,1.1,2,0.99,26*,9%
COC(=O)c1[nH]c2ccc(C)cc2c1NC(=O)CCN1CCN(Cc2ccc3c(c2)OCO3)CC1,i,2.3*,12,1,2,8%
SMILES,DPM-DC inhibit,Fluor 339 460,Spn MK inh,Abs 340nm,Spn PMK inh,NADH enzymes
Cc1ccc(-c2nnn(CC(=O)N(CC(=O)NCC3CCCO3)c3ccc(F)c(Cl)c3)n2)o1 (centres undefined),i,1.1,0,1.1,44*,15%
CCN(CC)CCNc1nc2c(c(=O)[nH]c(=O)n2C)n1CCOc1ccccc1,i,1.1,3,1,22,8%
CCOC(=O)N1CCN(C(=O)c2cn(CC)c3cc(N4CCN(C)CC4)c(F)cc3c2=O)CC1,+,1.9,5,1,18,9%
CC(=O)Nc1ccc(S(=O)(=O)N2CCN(c3nc(NC4CCCC4)c4ccccc4n3)CC2)cc1,.,2.2*,2,1.1,9,6%
CCCCn1c(=NC(=O)c2ccc3c(c2)OCO3)c(C#N)cc2c(=O)n3cccc(C)c3nc21,i,2.3*,4,1.1,5,11%
COc1ccccc1-c1cc(C(F)(F)F)nc(S(=O)(=O)CCCC(=O)Nc2cc(C)on2)n1,.,3.7*,0,1,5,3%
Cc1ccccc1-c1nc(CS(=O)CC(=O)NCCN2CCN(Cc3ccccc3)CC2)c(C)o1 (centres undefined),i,0.85,0,1,4,6%
O=C(COC(=O)CCCN1C(=O)c2ccccc2C1=O)Nc1ncc(Cl)cc1Cl,i,1.1,8,1,11,6%
CC(=O)Nc1ccccc1C(=O)N1CC(C)OC(C)C1 (centres undefined),i,1.1,11,1,16,9%
CC(O)c1nc2ccccc2n1Cc1nnc(-c2ccc(Cl)cc2)o1 (centres undefined),i,1.1,0,1,16,5%
Cn1c2ccccc2c2c(C(=O)O)cn(C3CCCC3)c(=O)c21,.,2.1*,10,1,2,6%
CC(C)(C)C(=O)CSc1nccc(=O)[nH]1,i,1.1,13,0.98,1,5%
CCOC(=O)Cc1c(C)c2ccc(N(CC)CC)cc2oc1=O,.,4.4*,9,1,15,12%
CCn1ccnc1C(O)c1ccc(N(C)C)cc1 (centres undefined),i,1.1,9,1,19,9%
COc1ccc(-c2cc(C(F)(F)F)nc(SCCC(=O)N3CCN4CCCC4C3)n2)cc1 (centres undefined),+,2.3*,10,1.1,1,16%
COc1cc(NC(=O)c2ccc3c(c2)OCO3)c2ncccc2c1,+,3*,5,1.1,7,19%
COc1ccc(-c2cc3nc(C)cc(C)n3n2)c(OC)c1,i,3.2*,0,1.1,16,13%
CCOC(=O)N1CCN(C(=O)CCc2c(C)nc3c(c(C)nn3-c3ccc(C)c(C)c3)c2C)CC1,+,2.6*,7,0.98,13,11%
O=C(CN1C(=O)c2cccc3cccc1c23)Nc1cccnc1,i,2.1*,12,1,6,13%
COc1ccc(NC(=O)C23CCC(C2)C(C)(C)C3=O)cc1 (centres undefined),i,1.1,0,1.1,2,1%
Cc1ccc(Cn2c(=N)c(C(=O)NCc3ccco3)cc3c(=O)n4ccccc4nc32)cc1,i,1.9,0,1,17,6%
CCCN(CCC)c1nc(C)cc(C(C#N)c2nc3ccccc3o2)n1 (centres undefined),i,2.2*,5,1,8,4%
Cc1ccc(-n2nc(C)c3c(C)c(CCC(=O)NCc4ccco4)c(C)nc32)cc1,.,2.2*,1,1.1,10,6%
CCOC(=O)C1=C(C)NC(=O)NC1c1cc(Br)c(O)c(OC)c1 (centres undefined),i,0.78,10,1,8,13%
COc1ccccc1NC(=O)c1oc2ccccc2c1NC(=O)c1ccco1,.,5*,10,1,7,9%
